Shown are actives, neighbours in structure and some others; about 11% of the full set was active somewhere.
NS1 inh – inhibitors of influenza NS1 protein function | Potency, µM (doses to about 46.1 µM), for the others: top-dose activity, positive = more growth | 270,000 tested, 0.4% active; calls by dose curve; further: actives are rising curves; nearly all actives have a fitted effect of over 50% in size
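S. cerevisiae expressing influenza A NS1, grown in glucose, washed, then diluted 1:100 into pH 6.0 -URA galactose medium with 23 nl compound. Growth recovery read as OD600; NS1-free strain serves as control.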
Pf growth 48h – inhibits P. falciparum growth in the first generation, 48 h | P. falciparum luciferase growth in erythrocytes, 48 h | Potency, µM (top dose mostly 28.7 µM), inactives show at the top dose activity change, negative = inhibition, most hits filed as inhibitors | 310,000 tested, 5.9% active; further: on the % scale 0 is the no-effect control and ±100 the full control effect
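Firefly luciferase activity from engineered P. falciparum reports growth; inhibitors lower the luminescent signal. Cultures contained 2% hematocrit erythrocytes at 0.1% final parasitemia.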
AMA1-RON2 inh – disrupts binding of P. falciparum AMA1 to RON2 | 360,000 tested, 0.2% active | Potency, µM (top dose mostly 58.2 µM), for the others: at the highest dose activity change, negative = inhibition, most hits filed as inhibitors | AlphaScreen AMA1-biotinylated RON2 peptide binding;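 further: 0% = vehicle wells and -100% = peptide control; nearly all actives have a fitted effect of over 45% in size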
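AMA1 (3D7) with his tag at 25 nM final met compounds first, then biotinylated RON2 peptide at 25 nM; detection used donor plus acceptor beads, 10 µg/mL apiece, read by AlphaScreen after 30 min at room temperature.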
Pf growth 96h – P. falciparum growth inhibition at 96 hours. 320,000 tested, 6.9% active. Potency, µM (highest dose often 28.7 µM), inactives show top-dose activity change, negative = inhibition, hits mostly inhibitors. P. falciparum luciferase reporter growth, 96 h; further: on the % scale 0 is the no-effect control and ±100 the full control effect
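P. falciparum expressing integrated firefly luciferase grown in erythrocytes (2% hematocrit, 0.05% parasitemia final) with compounds for 96 hours at 37 C, 5% CO2. Growth inhibition read as loss of luminescence after adding luciferase detection reagent.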
Sm TGR inh – S. mansoni TGR enzyme inhibition; 360,000 tested, 3% active; Potency, µM (series often up to 114 µM), without a hit: top-dose activity change, negative = inhibition, most hits filed as inhibitors; Q962Y6; purified TGR, DTNB reduction, TNB absorbance 405 nm; further: on the % scale 0 is the no-effect control and ±100 the full control effect; nearly all actives have a fitted effect of over 60% in size
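First, TGR (20 nM dispensed) and NADPH were mixed with compound. Second, a 15 min room-temperature incubation followed. Third, further NADPH and then DTNB were added to start the reaction. Finally, TNB absorbance was monitored kinetically.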
* = called active by the depositor; ! = not confirmed by another sample; [ ] = dose if it differs, or a comment. Unless noted, the call rests on the fitted dose curve; in most records, active means well fitted curve in the direction sought with a large enough effect; inconclusive means small, poorly fitted or top-dose-only effect, or another doubt; inactive means no such curve, though single readings can be large; an effect the other way counts as inactive or inconclusive. Potency means the concentration at half of the fitted maximal effect.

For CC(/C=N/NC(=O)CN1CCN(Cc2ccc(Cl)cc2)CC1)=C\c1ccco1 the results were NS1 inh 12%, Pf growth 48h 3%, AMA1-RON2 inh 5%, Pf growth 96h inconclusive and Sm TGR inh 79µM*.
`CCC(C(=O)Nc1ccccc1F)n1nc(C)c2c(C)n(-c3ccccc3)nc2c1=O` (centres undefined) gave NS1 inh 9%, Pf growth 48h inconclusive, AMA1-RON2 inh 0%, Pf growth 96h 15µM* and Sm TGR inh 9%.
For O=C(O)c1ccccc1SCCS(=O)(=O)c1ccc(Cl)cc1Cl the results were NS1 inh 5%, Pf growth 48h 0%, AMA1-RON2 inh -5%, Pf growth 96h -1% and Sm TGR inh 45µM*.
Screening CC(C)CN=C(NS(=O)(=O)c1ccccc1)C(Cl)(Cl)Cl returned NS1 inh -20%, Pf growth 48h 2.6µM*, AMA1-RON2 inh 17%[2.32 µM], Pf growth 96h 10µM* and Sm TGR inh -27%.
`COc1ccccc1NS(=O)(=O)c1cccc(NC(=O)c2nn(C)c(=O)c3ccccc23)c1` gave Pf growth 48h inconclusive, AMA1-RON2 inh -2%, Pf growth 96h 10µM* and Sm TGR inh -5%.
`COc1ccc(C(=O)Nc2cccc(OCc3cc(=O)n4c5c(sc4n3)CCCC5)c2)cc1OC` gave Sm TGR inh -9%.
For COCCNc1nc2c(c(=O)n(Cc3ccc(OC)cc3)c(=O)n2C)n1C the results were NS1 inh -47%, Pf growth 48h -24%, AMA1-RON2 inh -4%, Pf growth 96h 29% and Sm TGR inh -24%.
COc1cc(C)c(Cc2cnc(N)nc2N)cc1OC was read as Pf growth 48h 3.8µM*, Pf growth 96h 2.7µM* and Sm TGR inh -1%.
Screening O=C(NCc1ccc(Cl)cc1)C1CCN(S(=O)(=O)c2ccccc2)CC1 returned NS1 inh -5%, Pf growth 48h 9%, AMA1-RON2 inh -1%, Pf growth 96h -8% and Sm TGR inh 25µM*!.
Cc1ccc(CNC(=O)c2ccc(N3CCC4(CC3)CC(c3cccc(Br)c3)=NO4)c(NC(=O)c3ccco3)c2)cc1 was read as Pf growth 48h 1.7µM*, AMA1-RON2 inh -1%, Pf growth 96h 3.7µM* and Sm TGR inh -15%.
Screening C/C(=N\NC(N)=S)C1C2C3CC4C5CC(C42)C1C53 (centres undefined) returned Pf growth 48h inconclusive, AMA1-RON2 inh -4%, Pf growth 96h inconclusive and Sm TGR inh 0%.
`COc1cc(C(=O)COC(=O)c2cccs2)cc(OC)c1OC` gave AMA1-RON2 inh 10%.
For Cc1ccc(C(=O)Nc2cc(Cl)ccc2-n2cncn2)o1 the results were Pf growth 48h 3%, AMA1-RON2 inh 11%, Pf growth 96h 14% and Sm TGR inh -30%.
Screening O=C1NC(=O)N(c2ccccc2)C(=O)/C1=C/c1ccoc1 returned Pf growth 48h 5%, AMA1-RON2 inh -11%, Pf growth 96h 12% and Sm TGR inh -10%.
`COc1ccc(S(=O)(=O)N2CCOCC2)cc1NC(=O)c1cc(C)oc1C` gave Pf growth 48h inconclusive, AMA1-RON2 inh -8%, Pf growth 96h 12µM* and Sm TGR inh -14%.
Screening CC(=O)Nc1ccc(S(=O)(=O)N2CCN=C2SCc2ccc(C)cc2)cc1 returned NS1 inh -12%, Pf growth 48h 45%, AMA1-RON2 inh -2%, Pf growth 96h 53% and Sm TGR inh -19%.
C#CCn1c(/C=C/c2ccc(Cl)cc2)nc2ccccc21 was read as Sm TGR inh -2%.
Screening N#CCCN(C(=O)COC(=O)c1ccc(S(=O)(=O)N2CCCC2)cc1)c1cccc(Cl)c1 returned Pf growth 48h -27%, AMA1-RON2 inh -4%, Pf growth 96h inconclusive and Sm TGR inh 3%.
O=C(CCN1CCN(c2ccccc2F)CC1)Nc1ccc(F)cc1 was read as NS1 inh 5%, Pf growth 48h -2%, AMA1-RON2 inh -3%, Pf growth 96h inconclusive and Sm TGR inh inconclusive.
For Cc1ccc(CNC(=O)CCCc2nnc3n(CC(C)C)c(=O)c4sccc4n23)cc1 the results were Sm TGR inh 1%.
`Cc1cc(N2CCC(C(=O)Nc3ccccc3Cl)CC2)n2nc(C)c(-c3ccc(Cl)cc3)c2n1` gave Sm TGR inh -9%.
For O=C(O)Cc1ccc(NC2(c3ccccc3)C(=O)c3ccccc3C2=O)cc1 the results were Sm TGR inh -2%.
COc1ccc(-c2cc(C(=O)Nc3ccc(Cl)cc3Cl)c3ccccc3n2)cc1OC was read as NS1 inh -3%, Pf growth 48h inconclusive, AMA1-RON2 inh -12%, Pf growth 96h 1% and Sm TGR inh 4%.
COc1cc(C#Cc2c(-c3cncn3C)n(C)c3ccc(-c4cnc(N5CCOCC5)nc4)cc23)cc(OC)c1 was read as AMA1-RON2 inh 73%.
Cc1ccc(N(C)C2=NC(=O)CS2)cc1Cl was read as NS1 inh 3%, Pf growth 48h 2.1µM*, AMA1-RON2 inh 8%, Pf growth 96h inconclusive and Sm TGR inh -6%.
COc1ccc(NC(=O)C2CC(=O)n3cnnc3S2)cc1 (centres undefined) was read as NS1 inh -54%, Pf growth 48h -5%, AMA1-RON2 inh 13% and Sm TGR inh 0.28µM*.
Screening CC(=O)c1cccc(NC(=O)c2ccc(CN3CCc4ccccc4C3)cc2)c1 returned NS1 inh 2%, Pf growth 48h 15µM*, AMA1-RON2 inh -3%, Pf growth 96h inconclusive and Sm TGR inh -21%.
`Cc1ccc(C(=O)N/N=C/c2c(O)ccc3ccccc23)cn1` gave NS1 inh -46%, Pf growth 48h 3.7µM*, AMA1-RON2 inh 48%, Pf growth 96h 8% and Sm TGR inh -5%.
Screening O=C(CSc1nc2c([nH]c3ccccc32)c(=O)n1-c1ccccc1)N1CCCCC1 returned Sm TGR inh 1%.
COc1cccc(-c2noc(N)c2C#N)c1 was read as NS1 inh -55%, Pf growth 48h 7.4µM*, AMA1-RON2 inh 9%, Pf growth 96h -3% and Sm TGR inh inconclusive.
COc1cccc(N2CCN(C(=O)c3cccc(NC(=O)c4nsc5ccccc45)c3)CC2)c1 was read as Sm TGR inh 8%.
Screening Cc1ccc(/C=N/NC(=O)Cc2cccn2C)cc1 returned NS1 inh 1%, Pf growth 48h 61%, AMA1-RON2 inh 6%, Pf growth 96h 8% and Sm TGR inh inconclusive.
Screening CCOC(=O)CSc1nc2sc3c(c2c(=O)n1-c1ccc(C)cc1)CCN(C)C3 returned NS1 inh 4%, Pf growth 48h 4.7µM*, AMA1-RON2 inh 0%, Pf growth 96h 2.3µM* and Sm TGR inh -1%.

Bioassay records: PubChem BioAssay, National Center for Advancing Translational Sciences (NCATS)
